# Screens as filed in PubChem.
# ALOX15B inhib = blocks human 15-lipoxygenase 2 activity; purified 15hLO-2, xylenol orange hydroperoxide absorbance; Potency, µM (highest dose often 57.1 µM), for the others: top-dose activity change, negative = inhibition, hits mostly inhibitors; 110,000 tested, 0.56% active; further: potency means the concentration at half of the fitted maximal effect; nearly all actives have a fitted effect of over 60% in size
# Target sequence (O15296 whole entry, looked up): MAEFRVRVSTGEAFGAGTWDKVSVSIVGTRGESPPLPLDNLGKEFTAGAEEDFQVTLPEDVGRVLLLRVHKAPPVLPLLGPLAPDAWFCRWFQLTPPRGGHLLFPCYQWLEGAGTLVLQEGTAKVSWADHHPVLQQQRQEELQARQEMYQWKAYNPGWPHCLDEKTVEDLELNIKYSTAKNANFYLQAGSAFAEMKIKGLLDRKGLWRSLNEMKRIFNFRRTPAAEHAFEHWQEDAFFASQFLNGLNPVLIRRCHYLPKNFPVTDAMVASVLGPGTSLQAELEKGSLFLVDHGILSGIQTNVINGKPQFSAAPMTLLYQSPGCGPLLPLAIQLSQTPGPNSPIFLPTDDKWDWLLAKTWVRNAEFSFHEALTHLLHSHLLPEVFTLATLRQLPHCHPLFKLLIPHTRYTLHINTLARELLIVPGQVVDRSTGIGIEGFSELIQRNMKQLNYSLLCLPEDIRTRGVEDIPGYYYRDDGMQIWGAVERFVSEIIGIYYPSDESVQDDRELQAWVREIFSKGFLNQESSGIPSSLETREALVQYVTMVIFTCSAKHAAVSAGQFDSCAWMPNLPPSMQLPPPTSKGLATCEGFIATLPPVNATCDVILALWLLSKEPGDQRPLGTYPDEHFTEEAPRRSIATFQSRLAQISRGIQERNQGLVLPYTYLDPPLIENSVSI
#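 Purified human 15hLO-2 (50 nM) preincubated 15 min with compound, then 45 uM arachidonic acid for 90 min at RT in 25 mM Hepes pH 7.5, 0.01% Triton X-100. Hydroperoxide detected by Fe-xylenol orange; 573/405 nm absorbance ratio.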
# IMPase inh = IMPase inhibition in cells; P97697; CHO-M1 cells, IP1 accumulation, HTRF TR-FRET ratio; inhibition (IP1 accumulation), % at 46.1 µM; 120,000 tested, under 10 active; AID 901; active means well fitted curve in the direction sought with a large enough effect in the signal ratio, not every such curve was filed as active; inconclusive means small, poorly fitted or top-dose-only effect, or a change in a side signal; inactive means no such curve, though single readings can be large or run the other way; the % refers to the signal ratio;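 further: cells stimulated with carbachol in lithium chloride buffer; plate controls were DMSO basal wells for no effect and reference inhibitor wells for full effect; higher means more IMPase inhibition seen as more IP1 and lower FRET ratio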
#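 The IP-One HTRF competitive assay in carbachol-stimulated CHO-M1 cells quantifies cellular IP1. Compounds spanned up to 46 uM final, and activity is expressed as AC50 from concentration-response fits of the ratio and donor data.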
# IMPase Li inh = cell-permeable IMPase inhibitors with lithium potentiation; CHO-M1 cells, IP1 TR-FRET (IP-One), carbachol + lithium; Potency, µM (top dose mostly 59.4 µM), without a hit: at the highest dose activity, negative = IMPase inhibition, most hits filed as inhibitors; 210,000 tested, 0.35% active; AID 1457;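 further: IP1 builds up when IMPase is blocked and the TR-FRET signal falls; potency means the concentration at half of the fitted maximal effect; plate controls were basal vehicle for no effect and high inhibitor control for full effect; nearly all actives have a fitted effect of over 50% in size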
#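 Test compounds were applied to CHO-M1 cells previously cultured for 16–30 h at 2000 per well. A small lithium amount accompanied them; after 30 min at 37C, IP1 was quantified by TR-FRET.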
# ALOX12 inhib = blocks human 12-lipoxygenase activity; P18054; purified 12-hLO, xylenol orange hydroperoxide absorbance; Potency, µM (titrated, usually from 57.1 µM), without a hit: top-dose activity change, negative = inhibition, actives largely listed as inhibitors; 150,000 tested, 0.12% active; AID 1452; further: potency means the concentration at half of the fitted maximal effect; nearly all actives have a fitted effect of over 55% in size
#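 Purified human 12hLO (150 nM final) was preincubated with compounds for 15 min at room temperature in 25 mM Hepes pH 7.0, 0.01% Triton X-100, then reacted with 40 uM arachidonic acid for 30 min. Hydroperoxide was detected with ferrous iron/xylenol orange.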
# Numbers without * were called inactive; ? = inconclusive; . = no result shown; ! = a repeat was not active; [ ] = another dose, or the depositor's remark. This is a sample that favours compounds with a hit; in the whole collection about 0.57% have one here. Unless noted, the call rests on the fitted dose curve; in most records, active means well fitted curve in the direction sought with a large enough effect; inconclusive means small, poorly fitted or top-dose-only effect, or another doubt; inactive means no such curve, though single readings can be large; an effect the other way counts as inactive or inconclusive. Unless noted, on the % scale 0 is the no-effect control and ±100 the full control effect.
SMILES,ALOX15B inhib,IMPase inh,IMPase Li inh,ALOX12 inhib
O=C(CCCN1C(=O)c2ccccc2C1=O)Nc1c2c(nc3c1CCC3)CCC2,.,10,11µM*,3%
COC(=O)c1ccc2c(c1)C(C)(C)C(/C=C/c1ccc(OC)c(OC)c1OC)=[N+]2C,13µM*,9,9%[38.3 µM],?
N#Cc1cc(-c2ccc(Cl)cc2)cnc1Sc1ccc(F)cc1,-1%,0,25µM*,-1%
S=c1nc(SCc2ccccc2)[nH]c2ccccc12,.,.,14µM*,.
COC(=O)N1C2=C(c3ccccc3[C@@H]1CC(=O)Nc1ccc3ccc4cccc5ccc1c3c45)[C@@H]1C(=O)N(c3ccccc3)C(=O)[C@@H]1[C@H](C)C2,.,.,10%,-15%[11.4 µM]
Cc1cc(C)c(NC(=O)CSc2nc3ccc(N4C(=O)c5ccccc5C4=O)cc3s2)c(C)c1,.,.,-10%,.
CC(=O)C1=C(O)C(=O)N(c2cccnc2)C1c1ccc(Cl)cc1 (stereo unspecified),0%,5,6.3µM*,-3%
COc1ccc(S(=O)(=O)Nc2ccc(F)c(F)c2)cc1Cl,-2%,-4,7%,-10%
O=C(NC(=S)Nc1ccccc1N1CCCCC1)c1ccc(-c2cccc([N+](=O)[O-])c2)o1,25µM*,1,21%[38.3 µM],-3%
Brc1cc(Br)c2ncnc(N3CCCCC3)c2c1,-3%,?,13µM*,-10%
C=CCN1CCc2c(cc(O)c(O)c2Br)[C@H](c2ccccc2)C1,?,9,.,-26%
Cc1cccc(Sc2c([N+](=O)[O-])ncn2C)c1,-3%,5,7.9µM*,-22%
CCN1CCCC1CNC(=O)c1ccc(Cc2nc3ccccc3[nH]2)cc1 (stereo unspecified),.,.,.,1%
Cc1ccc(C2C(C(=O)c3ccco3)=C(O)C(=O)N2c2nnc(C)s2)cc1 (stereo unspecified),-11%,?,10µM*,1%
COCCOC(=O)C1=C(C)N(c2ccccc2)C(=O)NC1c1cccc([N+](=O)[O-])c1 (stereo unspecified),.,4,3%,1%
O=C(O)[C@@H]1[C@@H](C(=O)NCc2ccncc2)[C@@H]2C=C[C@@H]1O2,-3%[11.4 µM],.,-3%,4%[11.4 µM]
CCOc1ccc2cc(C(=O)c3ccccc3)c(=O)oc2c1,.,.,25µM*,1%
CCc1cc(=O)oc2cc(C)cc(O)c12,-15%,?,3.2µM*,-8%
COC(=O)CCNc1n[nH]c(=O)[nH]c1=O,.,.,-1%,.
OC1(c2cccc(C(F)(F)F)c2)CCN(c2ncnc3c2[nH]c2ccc(F)cc23)CC1,2%,3,-17%[38.3 µM],18µM*
N.N.N.N.N.N.N.N.N.N.N.N.N.N.O.O.[Ru].[Ru].[Ru],-4%,6,.,-13%
Cc1ccc(S(=O)(=O)N(CC(=O)O)c2ccc(Cl)cc2)cc1,.,.,.,-5%
Cc1ccc(S(=O)(=O)Oc2ccc(N=Nc3ccc(-c4ccc(N=Nc5c(O)ccc6cc(S(=O)(=O)O)cc(S(=O)(=O)O)c56)c(C)c4)cc3C)cc2)cc1,3.2µM*,.,0%,?
CN[C@@H](CC(C)C)C(=O)N[C@@H]1C(=O)N[C@H](CC(N)=O)C(=O)N[C@H]2C(=O)N[C@H]3C(=O)N[C@H](C(=O)N[C@H](C(=O)O)c4cc(O)cc(O)c4-c4cc3ccc4O)[C@H](O)c3ccc(c(Cl)c3)Oc3cc2cc(c3O[C@@H]2O[C@@H](CO)[C@@H](O)[C@@H](O)[C@H]2O[C@H]2C[C@](C)(N)[C@H](O)[C@H](C)O2)Oc2ccc(cc2Cl)[C@@H]1O,-14%,1,.,-8%
CCOC(=O)C1=C(O)c2ccccc2C(=O)/C1=C\c1ccc(CC)cc1,10µM*,9,17%,?
SMILES,ALOX15B inhib,IMPase inh,IMPase Li inh,ALOX12 inhib
COC(=O)c1ccc2c(c1)C(C)(C)C(/C=C/c1ccc(O)cc1)=[N+]2C,-16%[11.4 µM],4[1.84 µM],54%[38.3 µM],-25%
O=C(/C=C\c1ccc(O)c(O)c1)OCCc1ccccc1,13µM*,-3,.,?
COC(=O)C1=C(C(=O)OC)[C@@H]2N(C)c3ccccc3[C@@]23C[C@@H](C(=O)OC)N(S(=O)(=O)c2ccc(C)cc2)C3=N1,.,.,6%,0%[11.4 µM]
Cc1ccc(C)c(N(CC(=O)N/N=C/c2ccc(-c3ccc([N+](=O)[O-])cc3)o2)S(=O)(=O)c2ccccc2)c1,?,-5,?,-11%
O=C(O)/C=C\c1c2ccc(=O)c(O)c-2oc2c(O)c(O)ccc12,?,.,7%,-24%[11.4 µM]
N#Cc1c(-c2cccnc2)c2c([nH]c1=S)CCCC2,20µM*,-5,.,-19%
Cc1nn(CCc2nn[nH]n2)c2nc(-c3ccc(Br)cc3)cc(C(F)(F)F)c12,.,.,2µM*,.
N#C/C(=C/c1ccc(N2CCOCC2)o1)c1ccc(Br)cc1,10µM*,-8,13%[38.3 µM],?
COc1ccc(-n2c(SCC(=O)Nc3cc(C)on3)nc3c([nH]c4ccccc43)c2=O)cc1,.,.,5µM*,.
O=C(O)c1cc(-c2ccco2)nc2ccc(Br)cc12,2%,?,10µM*!,-7%
S=C(Nc1ccc(Oc2ccccc2)cc1)NC1CCCCCC1,.,-8,22%,?
CCCCc1cc2c(cn1)=C(OC(=O)c1ccc(Cl)nc1)C(C)(OC(=O)CC)C(=O)C=2 (stereo unspecified),.,.,10%,-2%[11.4 µM]
Nc1ccccc1N=c1ssnc1Cl,.,.,-4%,.
CCNc1ncc2nc(-c3ccc(F)cc3)c(=O)n(CCc3ccccc3)c2n1,-1%,.,5.6µM*,.
N#CC(=C=[N-])C1=C(C#N)C(c2ccccc2F)C([n+]2ccccc2)C(O)(C2CC2)N1 (stereo unspecified),-8%,?,13µM*,-7%
O=c1c2cccnc2[nH]c(=S)n1Cc1ccccc1,.,5,10µM*,2%
COc1ccc(OC)c(-c2nnc(NC(=O)C(C)Sc3nncn3C)s2)c1 (stereo unspecified),-5%,-2,16%[38.3 µM],-2%
CCOC(=O)c1c2ccc(OCC(=O)N/N=C/c3ccc(C)cc3)cc2n2ccccc12,16µM*,0,12%[38.3 µM],-5%
CCOc1ccc(CCNC(=O)CSc2nn(-c3ccc(C)c(Cl)c3)c(=S)s2)cc1OCC,.,?,10µM*,-8%
CCNc1ncc2nc(-c3ccccc3)c(=O)n(CCc3ccccc3)c2n1,2%,.,-27%,-8%
CCOC(=O)c1sc2nc(Cc3ccc(Cl)cc3)[nH]c(=S)c2c1C,.,.,7.9µM*,.
O=C(O)CCSc1nc2ccccc2c(=O)[nH]1,.,4,5%,3%
COc1cc(NC(=O)c2cc(-c3cccnc3)nc3ccc(Br)cc23)cc(OC)c1,.,.,-19%,.
C=CCOc1cccc(C2C(C(=O)c3ccc(C)o3)=C(O)C(=O)N2Cc2ccncc2)c1 (stereo unspecified),-8%,?,11µM*,-20%
COC(=O)C(C(C)=O)C1c2ccccc2C=C(C)N1C(=O)OC (stereo unspecified),.,.,6%,4%[11.4 µM]
